Inconclusive results are not listed. Calls of active or inactive are those of the source. Unless noted, calls follow the shape of the dose curve; as a rule, active = well fitted curve in the direction sought with a large enough effect in the repeat runs; inconclusive = weak or mixed curves; inactive = no such curve, though single readings can be large; an effect the other way counts as inactive or inconclusive.
What was measured:
[1] = qHTS assay to identify small molecule antagonists of the estrogen related receptor (ERR) signaling pathway from Tox21 library - cell viability counter screen (AID 1224834); also: nearly all actives have a fitted effect of over 30% in size
Method in brief: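 In this quantitative HTS format, ERR cells receive compounds in DMSO and are incubated for 17.5 h at 37 C. Live-cell protease activity is then detected with CellTiter-Fluor.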

[2] = target: Luciferin 4-monooxygenase (Photinus pyralis) (UniProt P08659); test: qHTS assay to identify small molecule inhibitors of firefly luciferase (AID 1224835); also: series mostly up to about 120 µM; nearly all actives have a fitted effect of over 25% in size
Chain of Luciferin 4-monooxygenase (Photinus pyralis) (P08659 whole entry, looked up): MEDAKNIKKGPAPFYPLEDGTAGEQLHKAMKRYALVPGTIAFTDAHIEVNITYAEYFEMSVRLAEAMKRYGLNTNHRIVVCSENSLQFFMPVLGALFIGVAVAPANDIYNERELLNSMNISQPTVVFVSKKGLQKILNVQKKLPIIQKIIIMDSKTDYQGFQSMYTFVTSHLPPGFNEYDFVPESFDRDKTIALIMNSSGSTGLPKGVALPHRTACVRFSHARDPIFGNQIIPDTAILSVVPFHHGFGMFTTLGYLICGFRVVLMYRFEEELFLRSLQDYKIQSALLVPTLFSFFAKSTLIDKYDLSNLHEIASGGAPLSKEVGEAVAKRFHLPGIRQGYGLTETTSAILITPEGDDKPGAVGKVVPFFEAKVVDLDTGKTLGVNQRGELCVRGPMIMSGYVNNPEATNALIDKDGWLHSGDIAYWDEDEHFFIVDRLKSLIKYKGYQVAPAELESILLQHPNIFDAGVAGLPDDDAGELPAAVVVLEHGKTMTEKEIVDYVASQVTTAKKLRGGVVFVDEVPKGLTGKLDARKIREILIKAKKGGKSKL
Method in brief: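 Inhibition of purified Photinus luciferase is measured by luminescence. Substrate levels (D-luciferin, ATP) sit at their KM values. Each compound is tested in a concentration series.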

[3] = qHTS assay to identify small molecule agonists of the constitutive androstane receptor (CAR) signaling pathway - cell viability counter screen (AID 1224836); also: series mostly up to about 92 µM; nearly all actives have a fitted effect of over 45% in size
Method in brief: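 HepG2 cells stably carrying hCAR and a CYP2B6-2.2kb reporter; 15-concentration compounds plus PK11195 (final 0.75 uM), 23 hr at 37 C/5% CO2. Viability read by CellTiter-Fluor fluorescence.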

[4] = qHTS assay to identify small molecule antagonists of the constitutive androstane receptor (CAR) signaling pathway - cell viability counter screen (AID 1224837); also: series mostly up to about 92 µM; nearly all actives have a fitted effect of over 45% in size
Method in brief: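 In quantitative HTS format, compounds at 15 concentrations were applied to HepG2 cells double-transfected with hCAR and CYP2B6-2.2kb under 50 nM CITCO stimulation; live-cell protease activity was read after 23 hr via CellTiter-Fluor.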

[5] = target: Nuclear receptor subfamily 1 group I member 3 (Homo sapiens) (UniProt Q14994); test: qHTS assay to identify small molecule agonists of the constitutive androstane receptor (CAR) signaling pathway (AID 1224839);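 also: HepG2 cells stably carrying human CAR and a CYP2B6 luciferase reporter; series mostly up to about 92 µM; nearly all actives have a fitted effect of over 15% in size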
Chain of Nuclear receptor subfamily 1 group I member 3 (Homo sapiens) (Q14994 whole entry, looked up): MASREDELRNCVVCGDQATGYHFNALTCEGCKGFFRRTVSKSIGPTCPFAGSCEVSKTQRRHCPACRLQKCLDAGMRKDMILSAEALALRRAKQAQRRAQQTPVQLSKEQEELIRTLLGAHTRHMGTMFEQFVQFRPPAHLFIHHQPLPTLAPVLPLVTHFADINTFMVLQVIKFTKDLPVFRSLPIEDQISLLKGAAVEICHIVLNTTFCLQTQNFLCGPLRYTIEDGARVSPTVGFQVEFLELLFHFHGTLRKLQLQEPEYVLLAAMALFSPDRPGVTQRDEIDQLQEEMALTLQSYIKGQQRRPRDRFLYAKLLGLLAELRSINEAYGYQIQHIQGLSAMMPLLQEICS
Method in brief: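 HepG2 cells stably co-transfected with hCAR and a CYP2B6-2.2kb luciferase reporter; compounds at 15 concentrations with 0.75 uM PK11195 present. After 24 hr at 37 C, luciferase read by ONE-Glo luminescence.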

[6] = qHTS assay to identify small molecule antagonists of the estrogen related receptor signaling pathway with the pleiotropic PPARgamma coactivator (PGC) from Tox21 10K library - cell viability counter screen (AID 1224840; active = well fitted cell-killing curve with a large enough effect in the repeat runs, not every such curve was filed as active; also: nearly all actives have a fitted effect of over 40% in size)
Method in brief: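 Viability counter screen, PGC/ERR cells: 17.5 h compound exposure at 37 C, CellTiter-Fluor fluorescence endpoint.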

[7] = qHTS assay to identify small molecule antagonists of the estrogen related receptor signaling pathway with the pleiotropic PPARgamma coactivator (PGC) from Tox21 10K library (AID 1224841; call rule not given here; also: series mostly up to about 92 µM; actives are mostly falling curves and most rising ones were filed inactive; nearly all actives have a fitted effect of over 50% in size)
Method in brief: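 In the PGC/ERR line, DMSO solutions of test chemicals are pin-delivered to 2,000 cells/well six hours after dispensing. Following eighteen hours' incubation, One-Glo reagent is added and luminescence recorded.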

[8] = qHTS assay to identify small molecule agonists of the estrogen related receptor signaling pathway with the pleiotropic PPARgamma coactivator (PGC) from Tox21 10K library (AID 1224842); also: nearly all actives have a fitted effect of over 15% in size
Method in brief: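 Luminescence from One-Glo (30 min, room temperature) measured after PGC/ERR cells had 18 h at 37 C with pinned compound (23 nL in DMSO). Cells had been seeded at 2,000 per well and pre-incubated 6 h.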

[9] = target: Nuclear receptor subfamily 1 group I member 3 (Homo sapiens) (UniProt Q14994); test: qHTS assay to identify small molecule antagonists of the constitutive androstane receptor (CAR) signaling pathway (AID 1224838); also: nearly all actives have a fitted effect of over 40% in size
Method in brief: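 CITCO-stimulated (50 nM final) HepG2 cells stably transfected with hCAR and CYP2B6-2.2kb luciferase were exposed to compounds at 15 concentrations for 24 h at 37 C/5% CO2. A luciferase reagent was added and luminescence recorded after 30 min.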

Measured: Potency

CN(C)c1ccc(C=O)cc1
not listed: [9]
inactive: all other assays above

C=C1CC/C=C(\C)CC[C@@H]2[C@@H]1CC2(C)C
not listed: [5] | [6]
inactive: all other assays above

O=C(OCc1ccccc1)C(=O)OCc1ccccc1
not listed: [5]
inactive: all other assays above

Nc1ccc(S(=O)(=O)Nc2ccc(Cl)nn2)cc1
not listed: [5]
inactive: all other assays above

CCCN1C[C@H](CSC)C[C@@H]2c3cccc4[nH]cc(c34)C[C@H]21
inactive: [1] | [2] | [3] | [4] | [6]

CCn1ccc(NS(=O)(=O)c2ccc(N)cc2)nc1=O
not listed: [9]
inactive: all other assays above

COc1ccc2c(c1)C(=O)N(CCc1ccc(S(=O)(=O)NC(=O)NC3CCCCC3)cc1)C(=O)C2(C)C
inactive: [1] | [2] | [3] | [4] | [5]

COC(=O)CCCCCCCC(=O)OC
not listed: [5]
inactive: all other assays above
